The list is not random: actives were taken first. Their share in the collection is about 4%.
FAS TE block = FAS thioesterase domain inhibitors, primary screen, biochemical, fluorescence intensity, uHTS; Fatty acid synthase (Homo sapiens), P49327; recombinant FAS-TE, OMFH fluorogenic substrate, fluorescence endpoint; inhibition, % at 15 µM; hit rate 0.67% among 360,000;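 active = compounds whose normalised, plate-corrected inhibition of enzyme fluorescence in the single-dose primary screen is 50% or more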;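 note: 0% = DMSO with enzyme and 100% = substrate without enzyme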
ADAM10 inh = human ADAM10 inhibitors, primary screen, biochemical, QFRET, HTS; recombinant ADAM10, EDANS/DABCYL FRET peptide cleavage, 3 h; inhibition, % at 7 µM; hit rate 0.62% among 370,000; AID 720582, 2013;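 active = inhibition above a per-campaign cutoff equal to the mean of compounds falling between control-based bounds plus 3 SD, cut at about 20% in these data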;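 note: 0% = DMSO wells while the 100% control is not disclosed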
ADAM17 inh = ADAM17 inhibitors, primary screen, biochemical, QFRET. recombinant ADAM17, EDANS/DABCYL FRET peptide cleavage. inhibition, % at 6.95 µM. hit rate 0.83% among 370,000;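 active = inhibition above the mean of compounds lying between control limits plus 3 SD, set per campaign, cut at about 8.5% in these data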;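 note: 0% = DMSO-only wells as the low control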
aDG glyco up = activators of alpha-DG glycosylation, primary screen, uHTS, Pro5-aDG cells, AlphaScreen | alpha-DG glycosylation AlphaScreen (IIH6); 0% Pro5, 100% B10-LARGE cell signal | hit rate 0.22% among 360,000 | activation, % at 10 µM;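 active = activation of at least 8% versus controls, or a plate z-score of at least 8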;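 note: Pro5 are CHO cells carrying HIG-tagged alpha-DG that lacks glycosylation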
GRIN3A LBD mod = binders of NR3A ligand-binding domain, primary screen, biophysical, differential scanning fluorimetry, uHTS | Glutamate receptor ionotropic, NMDA 3A (GRIN3A) ligand-binding domain | NR3A LBD differential scanning fluorimetry, Tm shift; 0% = protein alone, 100% = glycine-bound protein | Tm shift relative to glycine control, % at 25 µM | hit rate 2.5% among 340,000 | AID 1259313, 2017;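 active = melting temperature shift of at least 10% of the positive control shift, at one fixed dose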
The depositor's hits bear a star; x = not tested or not shown.

SMILES | FAS TE block | ADAM10 inh | ADAM17 inh | aDG glyco up | GRIN3A LBD mod
Clc1ccc(C=NN2CCCCCC2)cc1 | 16 | -2 | 0 | 0 | 1
O=C1CSC(c2ccc(F)cc2)N1c1c(F)cccc1F (configuration not stated) | 0 | 8 | 2 | 0 | 0
Cn1c(N)c(C(=O)COC(=O)/C=C/c2ccc(Cl)c(Cl)c2)c(=O)n(C)c1=O | 5 | -9 | -2 | 2 | 17*
COc1ccc(NC(=O)Nc2cccc(F)c2)c(OC)c1 | 0 | 3 | 0 | 0 | 5
O=C(CCc1nc2cccnc2n1Cc1ccccc1)NCCc1ccc(Cl)cc1 | 8 | 3 | -2 | 0 | 11*
NC(=O)C1=C[C@H](c2coc3ccccc3c2=O)C[C@H](OCc2ccc(CO)cc2)O1 | -7 | 1 | -2 | 0 | -5
O=c1cc(-c2ccc(O)c(O)c2)oc2cc(O)cc(O)c12 | -3 | 5 | 2 | 0 | 10
Nc1c(Cl)ncnc1N/N=C/c1ccnc2ccccc12 | -3 | -17 | -4 | 0 | 13*
Cc1cccc(NC2=C(NC(=O)c3ccccc3)C(=O)c3ccccc3C2=O)c1 | 9 | 12 | 7 | 3 | 19*
Cc1ccc(C(=O)N2CCOCC2)cc1S(=O)(=O)N1CCCC1 | -3 | -3 | -1 | 0 | 11*
COc1ccc(C2CC(c3cccs3)=NN2C(=O)CSC2=NCCS2)cc1 (configuration not stated) | 21 | -32 | -8 | 0 | -2
COc1ccc(/C=C/C(=O)O)cc1 | 0 | -1 | 1 | 0 | 0
O=C(CSc1ccccn1)C12CC3CC(CC(C3)C1)C2 | 19 | 4 | 2 | 0 | 12*
S=C(Nc1ccccc1)Nc1ccc(Br)cc1 | 0 | 0 | -5 | 1 | 4
Cc1ccccc1NS(=O)(=O)c1ccc(NC(=O)CSCc2ccc(Br)cc2)cc1 | 39 | 32* | 15* | 0 | 22*
Cc1ccc(NC(=O)c2cccc(Oc3ccc([N+](=O)[O-])cc3)c2)c(C(=O)O)c1 | 3 | 18 | 9 | 0 | 3
O=C(Nc1nccs1)C1CCN(S(=O)(=O)c2ccc3c(c2)OCCCO3)CC1 | 4 | -7 | -4 | 0 | 14*
CC(=O)c1cccc(NC(=O)C(=O)Nc2cccc3ccccc23)c1 | -2 | 9 | -4 | 0 | 62*
CN(C)S(=O)(=O)NCCNc1ccc(C(F)(F)F)cc1[N+](=O)[O-] | -3 | 3 | 2 | 0 | 1
O=C(COC(=O)c1ccc(O)cc1O)Nc1ccc2ccccc2c1 | 14 | -1 | 2 | 0 | 14*
FC(F)(F)c1cccc(N2CCN(CC3CC4C=CC3C4)CC2)c1 (configuration not stated) | 8 | 0 | -4 | 0 | 4
Cc1nc(-c2ccccc2)nc2sc(C(=O)c3ccc(F)cc3)c(N)c12 | 19 | 1 | -4 | 0 | 15*
O=C(O)c1cccc(-n2sc3ccccc3c2=O)c1 | -12 | 2 | -4 | 0 | 23*
Cc1ccc(-n2nnnc2-c2cnn(-c3cccc(F)c3)c2C(F)(F)F)cc1 | 2 | -2 | -2 | 0 | 8
CCn1c(C(=O)N2CCc3ccccc3C2)cc2sccc21 | 10 | -3 | -1 | 4 | 2
SMILES | FAS TE block | ADAM10 inh | ADAM17 inh | aDG glyco up | GRIN3A LBD mod
CC(C)(C)c1cc(C(=O)N/N=C/c2ccncc2)n[nH]1 | -4 | 4 | 1 | 0 | 468*
CCCCCCCCCS(=O)(=O)N/N=C/c1cccc([N+](=O)[O-])c1 | 47 | 6 | 2 | 0 | 18*
COc1cccc(/C=N/Nc2ccc([N+](=O)[O-])cn2)c1O | 8 | -3 | -3 | 0 | 29*
O=C(Cn1cc(C(F)(F)F)cc(Cl)c1=O)NCc1ccc(Cl)cc1Cl | 2 | 5 | -1 | 0 | -2
COc1ccccc1NC(=S)N1CCCC1 | -6 | -1 | -1 | 0 | 0
COc1ccc(OC)c(NC(=O)Nc2ccc(Cl)cc2)c1 | 20 | x | x | 0 | 28*
